According to PubChem BioAssay (NCI):
Compounds without any hit were thinned out: in the full panel of roughly 83,000, 20% have a hit.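 In brief: 96-well plates, 48 h treatment, single concentration, percent growth endpoint.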 Values without a mark were called inactive. Activity calls are given as the source filed them. How the source made its calls: active means growth percent below 10; inactive means the rest.

Experiments:
Test in all cases: NCI-60 one-dose screen, 48 h (100 = growth as untreated, 0 = no growth, -100 = all killed)
Details in all cases: 10 µM unless noted
HT29 colon = test system: HT29 colon
SNB-75 CNS = test system: SNB-75 CNS
SNB-19 CNS = test system: SNB-19 CNS
U251 CNS = test system: U251 CNS
SK-MEL-5 melanoma = test system: SK-MEL-5 melanoma
UACC-62 melanoma = test system: UACC-62 melanoma
LOX IMVI melanoma = test system: LOX IMVI melanoma
SK-MEL-28 melanoma = test system: SK-MEL-28 melanoma
SK-MEL-2 melanoma = test system: SK-MEL-2 melanoma
SN12C renal = test system: SN12C renal
UO-31 renal = test system: UO-31 renal
TK-10 renal = test system: TK-10 renal
ACHN renal = test system: ACHN renal
CAKI-1 renal = test system: CAKI-1 renal
A498 renal = test system: A498 renal
CCRF-CEM leukemia = test system: CCRF-CEM leukemia
MOLT-4 leukemia = test system: MOLT-4 leukemia
SR leukemia = test system: SR leukemia
EKVX NSCLC = test system: EKVX NSCLC
PC-3 prostate = test system: PC-3 prostate

Structure (SMILES) | growth (HT29 colon) | growth (SNB-75 CNS) | growth (SNB-19 CNS) | growth (U251 CNS) | growth (SK-MEL-5 melanoma) | growth (UACC-62 melanoma) | growth (LOX IMVI melanoma) | growth (SK-MEL-28 melanoma) | growth (SK-MEL-2 melanoma) | growth (SN12C renal) | growth (UO-31 renal) | growth (TK-10 renal) | growth (ACHN renal) | growth (CAKI-1 renal) | growth (A498 renal) | growth (CCRF-CEM leukemia) | growth (MOLT-4 leukemia) | growth (SR leukemia) | growth (EKVX NSCLC) | growth (PC-3 prostate) [%]
O=C1C(Cl)=C(N=Nc2c(Cl)c(O)c3ccccc3c2O)C(=O)c2ccccc21 | 76.3% | 85.8% | 66.3% | 53.3% | 53.1% | 5.34% (active) | 43% | 67.3% | 98.5% | 71.8% | 70.4% | 116% | 77% | 88.9% | 63.6% | 43.5% | 62.1% | 34.9% |  | 
O=Nc1ccc(O)c(=O)cc1 | 4.07% (active) | 63.3% | 102% | 14.6% | 79.8% | 34.9% | -4.94% (active) | 55.9% | 71.4% |  | -36% (active) | 14.6% | 1.32% (active) | -7.71% (active) |  |  | 14% | 2.22% (active) | 72.5% | 
Cc1nc2cc(NC(=O)CN3CCN(CCN4C(=O)c5cccc6cccc(c56)C4=O)CC3)ccc2s1 | 33.6% | 57.1% | 44.7% | 43.4% | 39.4% | 62.5% | 39.9% | 86.4% | 73% | 39.8% | 53.6% | 87.9% | 33.9% | 72.9% |  | 31.7% | 9.64% (active) | 22% | 69.9% | 
Cc1nn(-c2ccccc2)c2c1oc(=O)c1cc(Cl)ccc12 | 101% | 83.7% | 99.2% | 105% | 110% | 92.3% | 105% | 140% |  |  | 102% |  | 101% | 84.9% | 90.9% | 98.1% | 134% |  | 93.2% | 
N#CCNc1ccccc1N | 86.4% | 77.8% | 117% | 97.2% | 96% | 95.3% | 95.1% | 110% | 107% | 104% | 65.1% | 104% |  |  | 104% |  | 85.1% | 116% | 89.6% | 
c1ccc2cc(C[n+]3ccn(CCCCCCCn4cc[n+](Cc5ccc6ccccc6c5)c4)c3)ccc2c1 | 10.4% | -2.59% (active) | 21.6% | 21% | -5.55% (active) | 27.3% | 40.7% | 44.3% | 23.4% | 24.2% | 76.7% | 70.6% | 60.2% | 91.9% | -3.36% (active) |  | 56.1% | 50.9% | 27.9% | 
COc1cc2c(cc1OCCCOc1ccc(-c3cc4ccccc4c4ccccc34)cc1)N=C[C@@H]1CCCN1C2=O | -46.6% (active) | -78% (active) | -46.8% (active) | -79.3% (active) | -80.2% (active) | -83.6% (active) | -62.1% (active) | -62.2% (active) | -78.8% (active) |  | -59.3% (active) | -75.6% (active) | -85.3% (active) | -19.6% (active) | -82.8% (active) | 6.61% (active) | 17.4% | 102% | -74.1% (active) | 
O=C(Oc1ccc[nH]c1=O)c1cccc(Cl)c1 | 97.4% | 53.2% | 85.8% | 92.7% | 99.8% | 95.3% | 90.8% | 127% | 108% | 108% | 96.2% | 107% | 96% | 101% |  | 123% | 115% | 99.2% | 104% | 
COc1ccc(Nc2ccnc(NCCCNc3ccnc4cc(Cl)ccc34)n2)cc1 | -56.6% (active) | -75.5% (active) | 7.11% (active) | -84.3% (active) | -98% (active) | -91.2% (active) | -80.4% (active) | -93.6% (active) | -86.4% (active) | -21.5% (active) | -71.8% (active) | -72.3% (active) | -96.8% (active) | -40.3% (active) | -7.79% (active) | -19.3% (active) | -21.1% (active) |  |  | 
CC1=NN(c2ccccc2Cl)C(=O)/C1=C\c1cn(S(=O)(=O)c2ccc(C)cc2)c2ccccc12 | 122% | 89.3% | 114% | 103% | 106% | 86.5% | 97.4% |  | 114% | 97.5% | 78.2% | 167% | 97.5% | 87.8% | 117% | 135% | 173% |  | 98% | 
Cc1ccccc1-c1cc(Cc2ccccc2O)c(=O)[nH]n1 | 139% | 106% | 123% | 103% | 94.8% | 95.3% | 100% | 131% |  | 97.4% | 71.1% | 130% | 94.9% | 88.8% | 110% | -49.5% (active) | 86.7% | 92.5% | 67% | 
COc1ccc(-c2cn(-c3ccccc3)c(-c3ccccc3)n2)cc1OC | 19.4% | 95.9% | 117% | 29.2% | 74.5% | 62.4% | 14.5% | 102% |  | 71.9% | 52.1% | 99.4% | 64.4% | 79.3% | 104% | -66.6% (active) | 77% | 11.3% | 84.9% | 
Cc1ccc(C=C2C(Cl)=C(Cl)C(Cl)=C2Cl)cc1 | 8.19% (active) | -11.6% (active) | -78.3% (active) | -86.3% (active) | -94.4% (active) |  | -88.7% (active) | -87.8% (active) |  | -43.4% (active) | -88% (active) | -44.6% (active) | -54.8% (active) | -35.1% (active) | -88.8% (active) | -45.2% (active) | 18.3% | 19% | -10.6% (active) | 
Cc1nc2c(O)cccc2cc1CO | 99.8% | 78.2% | 104% | 109% | 98.5% |  | 106% | 139% | 122% | 105% | 103% |  | 110% | 104% |  | 107% | 105% | 67.7% | 107% | 
CCN(CC)CCCCNc1c2ccccc2[n+](C)c2c1[nH]c1ccccc12 | 0.443% (active) | -49.8% (active) | -22.7% (active) | 0.218% (active) | -69.9% (active) |  | -5.07% (active) |  | -90.7% (active) | -2.39% (active) | 22.2% |  | 27.9% | 81% | -11.8% (active) | -33.1% (active) | -4.88% (active) | -37.3% (active) | -20.3% (active) | 
O=C(/C=C/c1cccnc1)/C=C/c1cccnc1 | -55.2% (active) | 24.7% | 21.5% | -34.9% (active) |  | -69.4% (active) | -84% (active) | -78.4% (active) | 64.1% | 4.41% (active) | -81.9% (active) | 17.3% | 13% | -20.5% (active) | 93.1% | -48.4% (active) | -22.8% (active) | -57.3% (active) | 43.3% | 
O=C(C(Br)Br)C(Br)C(Br)c1ccccc1 (stereo not drawn) | -5.3% (active) | 115% | 112% |  | 99.3% | 95.2% | 53.3% | 106% | 117% | 93.7% | 17.8% | 27.7% | 6.67% (active) | 72.7% | 101% | 14.8% | 27.7% | 19.3% | 117% | 101
